Measured values: the supplement of paper PMC11732987, “Enantioselective OTUD7B fragment discovery through chemoproteomics screening and high-throughput optimisation” (Communications Chemistry, 2025)

Assays:
Assay in all cases: log2 ratio of Biotin-Ahx-Ub-VS probe labelling (fragment/DMSO); higher = less target engagement (more negative = stronger competition), active = hit call of the paper (q ≤ 0.05, log2 ratio ≤ -1)
Details in all cases: compound concentration: 200 uM; treatment time: 3 h
USP42 = target: T1, USP42 (UniProt Q9H9J4)
T1 sequence (whole entry): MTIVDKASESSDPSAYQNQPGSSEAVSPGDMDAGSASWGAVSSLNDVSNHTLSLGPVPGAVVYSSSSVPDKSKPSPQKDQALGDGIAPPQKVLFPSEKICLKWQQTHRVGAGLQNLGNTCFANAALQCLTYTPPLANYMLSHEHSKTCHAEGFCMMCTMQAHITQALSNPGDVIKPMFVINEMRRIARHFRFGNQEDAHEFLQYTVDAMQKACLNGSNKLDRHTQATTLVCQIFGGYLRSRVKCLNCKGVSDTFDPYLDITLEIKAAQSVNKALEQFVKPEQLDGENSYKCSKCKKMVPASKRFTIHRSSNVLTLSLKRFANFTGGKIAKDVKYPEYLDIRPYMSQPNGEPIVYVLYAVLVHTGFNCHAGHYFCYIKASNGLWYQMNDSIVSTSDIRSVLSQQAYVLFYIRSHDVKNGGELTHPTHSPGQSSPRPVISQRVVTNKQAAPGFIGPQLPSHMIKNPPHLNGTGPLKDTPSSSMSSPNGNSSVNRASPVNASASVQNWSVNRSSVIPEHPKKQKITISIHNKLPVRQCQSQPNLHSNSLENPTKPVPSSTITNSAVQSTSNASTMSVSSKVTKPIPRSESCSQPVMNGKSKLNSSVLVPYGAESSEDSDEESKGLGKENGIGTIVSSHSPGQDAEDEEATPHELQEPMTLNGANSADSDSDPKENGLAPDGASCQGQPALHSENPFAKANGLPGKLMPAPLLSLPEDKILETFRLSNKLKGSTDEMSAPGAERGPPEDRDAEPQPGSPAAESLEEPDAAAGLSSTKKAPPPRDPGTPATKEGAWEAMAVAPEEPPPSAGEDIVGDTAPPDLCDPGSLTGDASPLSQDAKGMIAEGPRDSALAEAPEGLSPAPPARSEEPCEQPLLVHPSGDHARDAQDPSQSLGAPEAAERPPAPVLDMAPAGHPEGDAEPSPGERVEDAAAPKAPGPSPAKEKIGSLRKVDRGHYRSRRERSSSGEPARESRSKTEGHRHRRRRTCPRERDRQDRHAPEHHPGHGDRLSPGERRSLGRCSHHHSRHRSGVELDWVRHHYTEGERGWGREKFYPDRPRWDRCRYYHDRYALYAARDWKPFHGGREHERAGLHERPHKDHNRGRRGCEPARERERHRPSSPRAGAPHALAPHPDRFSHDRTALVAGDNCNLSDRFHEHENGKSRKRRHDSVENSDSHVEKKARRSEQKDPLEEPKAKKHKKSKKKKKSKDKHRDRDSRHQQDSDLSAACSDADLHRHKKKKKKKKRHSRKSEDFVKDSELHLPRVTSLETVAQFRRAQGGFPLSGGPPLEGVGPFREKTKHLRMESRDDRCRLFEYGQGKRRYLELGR
Summary of the method: (§1)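 Using Biotin-Ahx-Ub-VS at 0.5 µM final for 1 h, DUBs were labelled in HEK293T lysate (495 µg per sample) that had first been treated in triplicate with fragment at 200 µM or vehicle for 3 h. NeutrAvidin enrichment, LysC and trypsin digestion and diaPASEF LC-MS/MS followed. Spectronaut label-free quantities were global-median-normalised. Values are average log2 fragment/vehicle ratios by unpaired t-test, using proteins with ≥2 unique peptides.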

USP46 = USP46 (UniProt P62068)
Sequence of USP46 (P62068 whole entry): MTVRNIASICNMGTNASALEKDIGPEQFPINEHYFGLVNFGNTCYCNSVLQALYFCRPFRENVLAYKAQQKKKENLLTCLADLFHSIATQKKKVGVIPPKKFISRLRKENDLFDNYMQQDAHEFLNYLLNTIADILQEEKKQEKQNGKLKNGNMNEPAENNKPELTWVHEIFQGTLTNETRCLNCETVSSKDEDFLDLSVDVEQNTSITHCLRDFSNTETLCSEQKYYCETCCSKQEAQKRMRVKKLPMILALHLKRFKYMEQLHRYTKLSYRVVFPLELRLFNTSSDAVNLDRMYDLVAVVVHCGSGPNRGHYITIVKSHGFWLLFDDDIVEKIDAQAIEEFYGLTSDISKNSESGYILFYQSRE
Summary of the method: as §1

USP47 = target: T2, USP47 (UniProt Q96K76)
T2 sequence (whole entry): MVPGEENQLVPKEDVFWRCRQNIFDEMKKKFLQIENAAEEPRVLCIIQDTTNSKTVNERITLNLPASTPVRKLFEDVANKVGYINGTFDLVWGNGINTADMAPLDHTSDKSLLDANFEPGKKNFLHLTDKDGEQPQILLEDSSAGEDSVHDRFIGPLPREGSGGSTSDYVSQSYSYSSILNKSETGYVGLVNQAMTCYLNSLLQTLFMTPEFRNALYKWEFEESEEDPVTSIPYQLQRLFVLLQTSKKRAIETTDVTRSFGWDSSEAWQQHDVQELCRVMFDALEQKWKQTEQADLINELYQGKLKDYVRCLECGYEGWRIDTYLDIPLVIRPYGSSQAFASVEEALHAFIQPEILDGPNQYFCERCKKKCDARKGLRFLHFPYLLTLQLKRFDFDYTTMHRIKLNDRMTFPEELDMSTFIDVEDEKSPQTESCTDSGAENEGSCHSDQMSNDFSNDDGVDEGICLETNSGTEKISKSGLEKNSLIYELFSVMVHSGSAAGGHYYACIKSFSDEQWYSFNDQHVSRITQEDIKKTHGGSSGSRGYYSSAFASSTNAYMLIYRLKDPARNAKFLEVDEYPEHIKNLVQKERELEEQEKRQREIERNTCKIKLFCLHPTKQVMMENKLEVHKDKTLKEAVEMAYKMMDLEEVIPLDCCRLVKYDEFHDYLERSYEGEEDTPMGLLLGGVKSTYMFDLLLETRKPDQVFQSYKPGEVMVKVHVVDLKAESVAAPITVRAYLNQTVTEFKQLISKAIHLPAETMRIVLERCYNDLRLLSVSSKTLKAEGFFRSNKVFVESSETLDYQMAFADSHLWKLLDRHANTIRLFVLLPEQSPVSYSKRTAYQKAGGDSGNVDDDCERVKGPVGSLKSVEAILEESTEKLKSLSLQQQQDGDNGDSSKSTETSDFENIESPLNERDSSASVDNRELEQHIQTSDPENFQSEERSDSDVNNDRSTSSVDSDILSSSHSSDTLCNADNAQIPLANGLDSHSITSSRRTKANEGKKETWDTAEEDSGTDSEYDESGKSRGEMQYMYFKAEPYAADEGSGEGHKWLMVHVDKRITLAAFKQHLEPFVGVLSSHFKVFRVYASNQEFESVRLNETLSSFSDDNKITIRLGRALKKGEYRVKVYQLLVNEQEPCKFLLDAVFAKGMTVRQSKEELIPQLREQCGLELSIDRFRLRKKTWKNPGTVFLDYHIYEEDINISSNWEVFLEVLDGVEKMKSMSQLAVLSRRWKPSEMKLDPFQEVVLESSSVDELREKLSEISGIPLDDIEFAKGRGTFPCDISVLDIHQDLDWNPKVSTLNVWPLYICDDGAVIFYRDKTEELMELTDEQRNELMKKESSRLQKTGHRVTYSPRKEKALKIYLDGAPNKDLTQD
Summary of the method: as §1

USP48 = target: T3, USP48 (UniProt Q86UV5)
T3 sequence (whole entry): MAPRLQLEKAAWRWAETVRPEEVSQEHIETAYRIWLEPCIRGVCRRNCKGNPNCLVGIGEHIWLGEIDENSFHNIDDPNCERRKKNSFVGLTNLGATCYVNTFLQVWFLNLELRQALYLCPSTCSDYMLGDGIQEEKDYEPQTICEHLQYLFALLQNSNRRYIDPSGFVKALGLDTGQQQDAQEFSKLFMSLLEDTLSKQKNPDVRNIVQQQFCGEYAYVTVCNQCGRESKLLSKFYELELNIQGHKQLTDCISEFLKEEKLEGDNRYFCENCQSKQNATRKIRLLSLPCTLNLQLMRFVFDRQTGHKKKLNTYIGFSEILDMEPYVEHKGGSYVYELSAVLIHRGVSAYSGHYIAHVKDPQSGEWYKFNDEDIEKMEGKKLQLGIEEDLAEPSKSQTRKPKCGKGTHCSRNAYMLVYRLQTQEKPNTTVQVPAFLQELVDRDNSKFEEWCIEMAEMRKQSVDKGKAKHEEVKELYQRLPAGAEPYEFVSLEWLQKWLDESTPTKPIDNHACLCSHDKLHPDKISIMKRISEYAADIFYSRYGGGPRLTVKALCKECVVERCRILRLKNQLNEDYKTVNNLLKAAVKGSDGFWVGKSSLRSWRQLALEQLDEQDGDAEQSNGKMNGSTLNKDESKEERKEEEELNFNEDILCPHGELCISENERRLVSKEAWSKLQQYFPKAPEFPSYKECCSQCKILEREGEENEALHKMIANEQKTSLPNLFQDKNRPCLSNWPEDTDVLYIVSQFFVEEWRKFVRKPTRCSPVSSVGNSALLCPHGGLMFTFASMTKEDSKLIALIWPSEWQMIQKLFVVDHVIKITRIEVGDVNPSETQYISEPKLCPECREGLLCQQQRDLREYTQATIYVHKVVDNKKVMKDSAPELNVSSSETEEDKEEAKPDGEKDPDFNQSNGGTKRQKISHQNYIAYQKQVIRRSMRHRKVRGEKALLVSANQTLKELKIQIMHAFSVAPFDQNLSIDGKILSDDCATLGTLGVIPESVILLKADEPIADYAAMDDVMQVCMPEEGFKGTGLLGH
Summary of the method: as §1

USP5 = target: T4, USP5 (UniProt P45974)
T4 sequence (whole entry): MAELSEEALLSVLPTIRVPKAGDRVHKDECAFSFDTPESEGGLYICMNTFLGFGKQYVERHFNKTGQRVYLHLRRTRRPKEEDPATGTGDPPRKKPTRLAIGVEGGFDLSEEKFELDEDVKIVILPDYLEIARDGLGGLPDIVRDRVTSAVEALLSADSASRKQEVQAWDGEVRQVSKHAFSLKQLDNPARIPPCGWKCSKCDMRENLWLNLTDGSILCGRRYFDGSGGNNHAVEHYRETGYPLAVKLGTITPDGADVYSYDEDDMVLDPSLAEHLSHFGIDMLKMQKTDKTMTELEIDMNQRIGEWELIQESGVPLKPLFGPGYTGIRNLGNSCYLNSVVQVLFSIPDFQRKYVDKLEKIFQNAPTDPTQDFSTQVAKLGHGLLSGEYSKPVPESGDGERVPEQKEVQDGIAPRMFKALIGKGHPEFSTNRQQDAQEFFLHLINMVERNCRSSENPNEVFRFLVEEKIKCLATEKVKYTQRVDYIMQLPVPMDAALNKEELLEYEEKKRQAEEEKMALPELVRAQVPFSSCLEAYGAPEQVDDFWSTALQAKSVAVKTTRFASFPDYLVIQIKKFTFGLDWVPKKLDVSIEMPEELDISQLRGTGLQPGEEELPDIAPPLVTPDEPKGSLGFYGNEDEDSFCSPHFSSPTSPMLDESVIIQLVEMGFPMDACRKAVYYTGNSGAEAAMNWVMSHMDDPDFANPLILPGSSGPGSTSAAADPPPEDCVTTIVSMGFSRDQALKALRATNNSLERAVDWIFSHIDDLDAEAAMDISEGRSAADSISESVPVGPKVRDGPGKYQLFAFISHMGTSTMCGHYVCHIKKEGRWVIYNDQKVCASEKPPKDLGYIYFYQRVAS
Summary of the method: as §1

USP54 = USP54 (UniProt Q70EL1)
Sequence of USP54 (Q70EL1 whole entry): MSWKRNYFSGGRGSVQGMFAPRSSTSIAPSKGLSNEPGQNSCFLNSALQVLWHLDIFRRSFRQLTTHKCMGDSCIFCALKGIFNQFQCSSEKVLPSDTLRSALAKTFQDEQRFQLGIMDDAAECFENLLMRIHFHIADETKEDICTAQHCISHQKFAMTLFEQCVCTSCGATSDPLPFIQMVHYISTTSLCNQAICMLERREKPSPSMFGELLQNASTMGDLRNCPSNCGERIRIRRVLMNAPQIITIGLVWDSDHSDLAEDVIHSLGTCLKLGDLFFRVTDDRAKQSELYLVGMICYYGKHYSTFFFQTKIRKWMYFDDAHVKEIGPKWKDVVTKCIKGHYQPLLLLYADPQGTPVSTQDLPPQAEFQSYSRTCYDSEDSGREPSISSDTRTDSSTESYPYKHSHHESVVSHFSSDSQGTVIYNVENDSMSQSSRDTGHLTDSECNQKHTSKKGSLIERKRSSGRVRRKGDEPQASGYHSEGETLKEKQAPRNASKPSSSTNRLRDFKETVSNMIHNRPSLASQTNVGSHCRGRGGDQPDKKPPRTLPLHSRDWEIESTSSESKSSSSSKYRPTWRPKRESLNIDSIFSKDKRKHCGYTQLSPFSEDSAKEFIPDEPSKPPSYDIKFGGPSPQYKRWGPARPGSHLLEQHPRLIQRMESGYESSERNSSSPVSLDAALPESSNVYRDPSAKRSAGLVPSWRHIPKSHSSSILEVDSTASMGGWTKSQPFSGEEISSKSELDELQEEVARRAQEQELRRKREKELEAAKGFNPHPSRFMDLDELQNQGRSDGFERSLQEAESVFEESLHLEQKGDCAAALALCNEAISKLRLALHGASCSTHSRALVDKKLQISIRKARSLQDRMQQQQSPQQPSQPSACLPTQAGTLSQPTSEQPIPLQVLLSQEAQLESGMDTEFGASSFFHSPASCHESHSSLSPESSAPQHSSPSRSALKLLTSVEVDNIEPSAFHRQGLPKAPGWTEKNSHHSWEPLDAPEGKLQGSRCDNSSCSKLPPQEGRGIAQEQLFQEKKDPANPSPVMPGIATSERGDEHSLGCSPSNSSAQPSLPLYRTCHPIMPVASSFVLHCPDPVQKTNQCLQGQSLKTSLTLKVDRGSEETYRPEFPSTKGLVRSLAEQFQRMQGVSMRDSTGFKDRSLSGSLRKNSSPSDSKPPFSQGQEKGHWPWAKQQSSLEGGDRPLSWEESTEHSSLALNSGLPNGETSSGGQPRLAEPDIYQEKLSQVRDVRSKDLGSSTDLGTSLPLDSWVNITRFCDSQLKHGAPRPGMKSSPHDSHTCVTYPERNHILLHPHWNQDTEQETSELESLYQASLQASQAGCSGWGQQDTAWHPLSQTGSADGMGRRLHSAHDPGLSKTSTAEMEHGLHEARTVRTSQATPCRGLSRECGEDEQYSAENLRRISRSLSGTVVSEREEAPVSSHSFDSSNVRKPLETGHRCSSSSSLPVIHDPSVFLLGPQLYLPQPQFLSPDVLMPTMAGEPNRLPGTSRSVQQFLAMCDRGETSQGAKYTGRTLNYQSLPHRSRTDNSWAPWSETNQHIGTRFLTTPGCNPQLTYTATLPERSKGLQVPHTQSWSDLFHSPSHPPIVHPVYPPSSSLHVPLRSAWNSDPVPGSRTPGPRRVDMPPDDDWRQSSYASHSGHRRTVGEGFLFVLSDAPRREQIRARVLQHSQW
Summary of the method: as §1

USP7 = USP7 (UniProt Q93009)
Sequence of USP7 (Q93009 whole entry, looked up): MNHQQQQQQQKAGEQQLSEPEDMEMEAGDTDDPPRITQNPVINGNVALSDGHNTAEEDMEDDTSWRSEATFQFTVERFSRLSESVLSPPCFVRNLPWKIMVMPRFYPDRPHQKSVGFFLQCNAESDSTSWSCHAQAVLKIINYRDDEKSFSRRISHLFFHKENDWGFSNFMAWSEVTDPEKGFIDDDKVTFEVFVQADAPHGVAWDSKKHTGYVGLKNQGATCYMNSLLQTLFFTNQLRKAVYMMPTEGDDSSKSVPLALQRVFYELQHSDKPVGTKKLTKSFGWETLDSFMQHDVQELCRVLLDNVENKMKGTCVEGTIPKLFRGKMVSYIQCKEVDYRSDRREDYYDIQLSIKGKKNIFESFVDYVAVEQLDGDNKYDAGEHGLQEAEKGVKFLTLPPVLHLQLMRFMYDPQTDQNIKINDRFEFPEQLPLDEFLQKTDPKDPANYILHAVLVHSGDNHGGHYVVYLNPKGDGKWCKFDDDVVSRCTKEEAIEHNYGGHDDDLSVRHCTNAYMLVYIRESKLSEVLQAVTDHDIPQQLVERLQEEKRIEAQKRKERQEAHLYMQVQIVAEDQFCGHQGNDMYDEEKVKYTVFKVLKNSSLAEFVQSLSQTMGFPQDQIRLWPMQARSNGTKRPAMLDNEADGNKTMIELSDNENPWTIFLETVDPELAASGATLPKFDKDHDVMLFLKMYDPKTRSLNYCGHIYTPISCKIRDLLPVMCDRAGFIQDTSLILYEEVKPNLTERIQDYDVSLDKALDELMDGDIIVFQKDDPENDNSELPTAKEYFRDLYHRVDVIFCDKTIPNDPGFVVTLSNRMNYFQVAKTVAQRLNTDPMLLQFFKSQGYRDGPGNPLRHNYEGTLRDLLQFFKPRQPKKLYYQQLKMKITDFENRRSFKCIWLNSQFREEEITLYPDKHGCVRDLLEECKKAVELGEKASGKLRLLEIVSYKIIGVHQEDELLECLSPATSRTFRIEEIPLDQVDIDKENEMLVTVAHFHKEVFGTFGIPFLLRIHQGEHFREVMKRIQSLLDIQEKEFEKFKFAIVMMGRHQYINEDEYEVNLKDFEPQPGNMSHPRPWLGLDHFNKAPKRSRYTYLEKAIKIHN
Summary of the method: as §1

USP8 = target: T5, USP8 (UniProt P40818)
T5 sequence (whole entry): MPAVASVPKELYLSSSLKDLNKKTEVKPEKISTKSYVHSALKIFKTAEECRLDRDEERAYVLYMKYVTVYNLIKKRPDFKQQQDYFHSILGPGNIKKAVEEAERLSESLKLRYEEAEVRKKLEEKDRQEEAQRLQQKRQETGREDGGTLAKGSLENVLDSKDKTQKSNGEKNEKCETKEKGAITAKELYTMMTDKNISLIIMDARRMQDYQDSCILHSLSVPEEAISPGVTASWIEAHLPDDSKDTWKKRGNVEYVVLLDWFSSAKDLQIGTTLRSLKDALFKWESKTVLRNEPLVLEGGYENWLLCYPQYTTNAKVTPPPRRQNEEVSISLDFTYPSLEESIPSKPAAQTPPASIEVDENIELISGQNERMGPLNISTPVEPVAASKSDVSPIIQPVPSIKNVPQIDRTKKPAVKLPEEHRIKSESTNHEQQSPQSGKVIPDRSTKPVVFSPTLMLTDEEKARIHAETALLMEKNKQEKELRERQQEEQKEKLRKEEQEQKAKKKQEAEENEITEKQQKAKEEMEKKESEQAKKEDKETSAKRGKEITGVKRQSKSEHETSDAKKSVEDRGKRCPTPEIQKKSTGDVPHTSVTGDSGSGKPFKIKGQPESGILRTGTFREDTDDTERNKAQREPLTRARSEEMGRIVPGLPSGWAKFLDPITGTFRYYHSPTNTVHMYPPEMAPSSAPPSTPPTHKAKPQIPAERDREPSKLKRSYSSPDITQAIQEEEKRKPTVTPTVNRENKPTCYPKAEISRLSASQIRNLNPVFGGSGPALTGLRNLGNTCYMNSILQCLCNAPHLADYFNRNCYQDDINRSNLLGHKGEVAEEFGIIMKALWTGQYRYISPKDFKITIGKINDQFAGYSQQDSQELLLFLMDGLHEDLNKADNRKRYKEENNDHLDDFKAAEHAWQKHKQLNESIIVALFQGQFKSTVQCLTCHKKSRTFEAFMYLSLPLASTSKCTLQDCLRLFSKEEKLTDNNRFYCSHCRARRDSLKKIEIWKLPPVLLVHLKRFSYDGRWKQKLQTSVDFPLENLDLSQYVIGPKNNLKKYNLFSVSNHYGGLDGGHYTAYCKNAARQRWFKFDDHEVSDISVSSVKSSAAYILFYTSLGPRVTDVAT
Summary of the method: as §1

Measured: log2 ratio of Biotin-Ahx-Ub-VS probe labelling

CCN(C(=O)CCl)C1CCS(=O)(=O)C1 (stereo not drawn)
inactive: USP42 0.372 | USP46 -0.128 | USP47 0.027 | USP48 -0.155 | USP5 0.158 | USP54 -0.012 | USP7 -0.288 | USP8 0.0171
